The campaign covered roughly 320,000 compounds. About 2,100 (0.66%) were called active. About 53% were inconclusive and are not listed. This is one part of a sample in which actives are shown more often than they occur. Calls follow the shape of the dose curve; as a rule, active = well fitted inhibition curve with a large enough effect in the signal ratio, with a control signal flat (not every such curve was filed as active); inconclusive = small, poorly fitted or top-dose-only effect, or effect the other way, or a change in a side signal; inactive = flat fitted curve, though single readings scatter; the % refers to the signal ratio.
Potency is read from the fitted curve at half-maximal effect.

The assay is described as follows: qHTS Assay for Lipid Storage Modulators in Drosophila S3 Cells.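 As to cell number change: cells counted by Cell Tracker Red CMTPX staining in the red channel.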 As to lipid storage change, negative = inhibition: % is scaled to controls: 0 for no effect and ±100 for the full control effect. The note with it: BODIPY lipid droplet fluorescence, 18-24 h, cells fed with added oleic acid; cell number change: measured here: cell count max response; series mostly up to 46.1 µM; lipid storage change, negative = inhibition: at the top concentration. The essentials:
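Drosophila S3 cells got compounds at several concentrations plus oleic acid (400 uM solution). Laser-scanning cytometry with 488 nm excitation read lipid droplets at 500-530 nm and cells at 575-640 nm. Percent activity was relative to 20 uM Triacsin C.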
A general note: Quantitative high-throughput screening tests each substance at several concentrations.
Take `Cc1cc(NC(=O)c2cc([N+](=O)[O-])cc([N+](=O)[O-])c2C)no1`: the “lipid storage change, negative = inhibition” value was -8.89% (inactive) and the cell number change was 11.7%.

As for `COc1cc(CNCCSc2nnnn2C)cc(Br)c1OCc1ccccc1`, the “lipid storage change, negative = inhibition” value is 7.07% (inactive) and the cell number change turned out to be -4.04%.

Regarding `CCc1ccc(NC(=O)CN(N=Nc2nonc2C)c2nonc2C)cc1`, the “lipid storage change, negative = inhibition” value is 0.106% (inactive).

As for `O=C1Nc2ccc(S(=O)(=O)N3CCCC3C(=O)O)c3cccc1c23` (configuration not stated), the “lipid storage change, negative = inhibition” value is -0.439% (inactive) and the cell number change stood at 2.18%.

`CCC1(C)CC(CC(=O)O)(c2ccccc2OC)CCO1` (configuration not stated): the Potency was 29.1 µM (active) and the cell number change is -13.5%.

As to `COc1ccc(C)cc1NC(=O)C1CCN(S(=O)(=O)c2cccc3nonc23)CC1`, the Potency was 3.66 µM (active) and the cell number change was 15.9%.

With `COc1ccc(C)cc1N(CC(N)=O)S(=O)(=O)c1ccc(C)cc1`, the “lipid storage change, negative = inhibition” value is 3.59% (inactive) and the cell number change was -13.9%.

Consider `CC(NC(=O)NC(N)=O)(C(F)(F)F)C(F)(F)F`, for which the “lipid storage change, negative = inhibition” value was -6.44% (inactive) and the cell number change is 2.2%.

Take `COc1cccc(C2/C(=C(/O)c3ccncc3)C(=O)C(=O)N2CCCN(C)C)c1` (configuration not stated): the Potency is 6.51 µM (active) and the cell number change was 2.93%.

For the molecule `O=C(O)C1CCC(=O)N1Cc1ccccc1Cl` (configuration not stated), the “lipid storage change, negative = inhibition” value was -7.87% (inactive) and the cell number change is -9.84%.

On to `Cc1cccc(NC(=O)c2ccc([N+](=O)[O-])o2)c1C`, for which the “lipid storage change, negative = inhibition” value is -1.69% (inactive) and the cell number change turned out to be 8.85%.

As for `CC(C)(C)[C@H]1CCC(=O)N([C@H](CC#N)Cc2ccccc2)CC1`, the Potency is 0.326 µM (active) and the cell number change was -9.71%.

Turning to `CCS(=O)(=O)n1nc(-c2ccco2)nc1N`, the “lipid storage change, negative = inhibition” value is 0.971% (inactive) and the cell number change was determined as 19.9%.

Consider `CC(Cl)C(=O)Nc1cc(C(F)(F)F)ccc1N1CCOCC1` (configuration not stated), for which the “lipid storage change, negative = inhibition” value is 10% (inactive) and the cell number change was -4.52%.

In the case of `CCN(CC)CCNC(=O)c1ccccc1N`, the Potency is 23.1 µM (active) and the cell number change is -10.7%.

On to `COc1ccccc1CCC(=O)N1CCC(n2nccc2NC(=O)CC(C)C)CC1`, for which the “lipid storage change, negative = inhibition” value is -24.1% (inactive) and the cell number change is -2.79%.

Turning to `COc1ccc(OCCNC(=O)c2ccccc2OCC(=O)N2CCCCC2)cc1`, the “lipid storage change, negative = inhibition” value is -8.65% (inactive) and the cell number change was -14.3%.

With `O=C(NC1CCCc2ccccc21)c1ccccc1` (configuration not stated), the “lipid storage change, negative = inhibition” value is 21.6% (inactive) and the cell number change was 96.9%.

Regarding `CCOCCOc1cccc(C(=O)NC(c2ccccc2)C(C)C)c1` (configuration not stated), the “lipid storage change, negative = inhibition” value is -3.66% (inactive) and the cell number change was determined as 13.4%.

`Cc1cc(C)nc(N2CCC(C(=O)O)CC2)n1`: the “lipid storage change, negative = inhibition” value is 1.1% (inactive).

In the case of `O=C(CCN1CCN(CCO)CC1)Nc1ccc(Br)cc1`, the “lipid storage change, negative = inhibition” value is -8.8% (inactive) and the cell number change was determined as 0.964%.

In the case of `COc1ccc2nc(N3CCN(C(=O)c4ccc([N+](=O)[O-])o4)CC3)sc2c1`, the Potency was 4.61 µM (active).

In the case of `CCOc1ccccc1OCCn1ncc2ccc(OC)c(OC)c2c1=O`, the “lipid storage change, negative = inhibition” value was -3.25% (inactive) and the cell number change is 16.5%.

Take `Cc1nn(C(C)C(=O)O)c(C)c1[N+](=O)[O-]` (configuration not stated): the “lipid storage change, negative = inhibition” value is -18.1% (inactive) and the cell number change came to 3.58%.

Consider `Cc1cccc(NC(=O)c2ccc(-c3ccccc3[N+](=O)[O-])o2)c1`, for which the “lipid storage change, negative = inhibition” value was 3.52% (inactive) and the cell number change came out at 15.3%.

`O=C(Cn1ccc(C(F)(F)F)n1)N/N=C/c1ccc2c(c1)OCO2`: the “lipid storage change, negative = inhibition” value was 11.3% (inactive) and the cell number change amounted to 4.92%.

Take `CCN1CCN(S(=O)(=O)c2ccc(Cl)c(C(=O)N(C)Cc3ccco3)c2)CC1`: the “lipid storage change, negative = inhibition” value is 14.4% (inactive) and the cell number change was 2.03%.

Turning to `CCOCCCNC(=O)c1ccc2c(c1)N=C(CC)c1cc(Br)ccc1S2`, the “lipid storage change, negative = inhibition” value was 1.52% (inactive) and the cell number change was determined as 13.2%.

As for `Cc1ccccc1OCCC(=O)Nc1ccccc1C(=O)N1CCCCC1`, the Potency is 5.8 µM (active) and the cell number change is -4.28%.

In the case of `COc1ccc2oc(=N)c(C(=O)NCc3ccccc3)cc2c1`, the “lipid storage change, negative = inhibition” value is -29.1% (inactive) and the cell number change was found to be 8.47%.

For `COc1ccc(O)c(-c2cc(-c3ccccc3Cl)[nH]n2)c1`, the Potency was 3.66 µM (active) and the cell number change is -20.4%.

Take `CC1(C)CC(=O)c2cc(NC(=O)c3ccccc3)c(=O)oc2C1`: the “lipid storage change, negative = inhibition” value was 3.26% (inactive) and the cell number change is 6.08%.

Regarding `O=C(COc1ccccc1Cl)Nc1ccc(S(=O)(=O)N2CCOCC2)cc1`, the “lipid storage change, negative = inhibition” value was -23.5% (inactive) and the cell number change stood at -11.3%.

For the molecule `CCCCN(C(=O)c1ccccc1F)c1c(N)n(CCC)c(=O)[nH]c1=O`, the outcome was inactive and the cell number change is 28.6%.

Regarding `CCOC(=O)Cc1csc(NC(=S)NC(=O)c2cc(OC)c(OC)c(OC)c2)n1`, the “lipid storage change, negative = inhibition” value was -6.87% (inactive) and the cell number change was -1.2%.

`O=C(CCN1CCOCC1)N1CCCC(Nc2ccc(F)cc2)C1` (configuration not stated): the “lipid storage change, negative = inhibition” value was 26.7% (inactive).

Turning to `CN(C)CCOCCOc1ccccc1-c1ccccc1`, the “lipid storage change, negative = inhibition” value was -6.88% (inactive) and the cell number change was -9.8%.

Take `COCCCNC(=O)c1ccccc1-c1cc(C)no1`: the “lipid storage change, negative = inhibition” value was 14.1% (inactive) and the cell number change came to -2.62%.

Consider `O=C(CN1CCCCCC1)Nc1cccc(NC(=O)CN2CCCCCC2)c1`, for which the “lipid storage change, negative = inhibition” value is -3.29% (inactive) and the cell number change was -11.3%.

On to `Cc1cccc(NC(=O)CSc2nnnn2C)n1`, for which the molecule was called inactive and the cell number change amounted to -5.08%.

Consider `CCOc1ncccc1C(=O)NCc1ccccc1Cl`, for which the “lipid storage change, negative = inhibition” value was 25.4% (inactive).

For `O=S(=O)(Nc1ccc(F)cc1)c1ccc(NS(=O)(=O)c2cccs2)cc1`, the Potency was 3.66 µM (active) and the cell number change is 5.22%.

Regarding `CCN(C(=O)CN1CCCCC1)c1c(N)n(Cc2ccccc2)c(=O)[nH]c1=O`, the “lipid storage change, negative = inhibition” value was -1.92% (inactive) and the cell number change was determined as 1.16%.

For `CN(c1ccccc1)C(c1ccc(F)cc1)c1nnnn1CC1CCCO1` (configuration not stated), the molecule was called inactive.

For `CC(C)(C)c1ccc(OCc2nnc(SCC(N)=O)n2N)cc1`, the call was inactive.

For the molecule `CC1CN(C(=O)c2cc3c(=O)n4ccccc4nc3n2C)CC(C)O1` (configuration not stated), the molecule was classed as inactive and the cell number change is 15.1%.

In the case of `COc1cc(Cl)cc(C(=O)O)c1OCC(=O)O`, the “lipid storage change, negative = inhibition” value is 7.31% (inactive) and the cell number change was 3.53%.

`Cc1ccc(N=Nc2ccc3ccccc3c2O)cc1`: the Potency is 0.058 µM (active) and the cell number change is 1.47%.

Regarding `COc1ccc(CCNC(=O)C(=O)N2CCCCC2)cc1OC`, the “lipid storage change, negative = inhibition” value is -1.78% (inactive) and the cell number change was determined as 6.42%.

For `COC(=O)COc1nsnc1N1CCOCC1`, the Potency is 5.8 µM (active) and the cell number change was 1.29%.

With `CN(C)C(CNC(=O)CN1C(=O)NC2(CCc3ccccc32)C1=O)c1ccco1` (configuration not stated), the “lipid storage change, negative = inhibition” value was 13% (inactive) and the cell number change amounted to 6.97%.

As to `O=C(NCC1CCCO1)c1ccc(NC(=O)c2ccc([N+](=O)[O-])cc2)cc1` (configuration not stated), the “lipid storage change, negative = inhibition” value is 5.72% (inactive) and the cell number change was 13.2%.

Turning to `CCOC(=O)C1CCN(S(=O)(=O)c2ccc(-c3ccccn3)s2)CC1`, the “lipid storage change, negative = inhibition” value was 7.51% (inactive) and the cell number change was found to be 18.1%.

For `COc1ccc(CCNC(=O)Cn2cnc3c(nnn3Cc3ccc(C)cc3)c2=O)cc1OC`, the “lipid storage change, negative = inhibition” value is 5.48% (inactive) and the cell number change is -15.1%.

Consider `COc1ccc(N2C(=O)CC(N(CCc3ccc(OC)c(OC)c3)C(=S)Nc3ccccc3)C2=O)cc1` (configuration not stated), for which the “lipid storage change, negative = inhibition” value was -6.57% (inactive) and the cell number change was -11.8%.

Take `CCOc1cc(/C=C(\C#N)c2nc3ccccc3[nH]2)ccc1OC(C)C(=O)O` (configuration not stated): the “lipid storage change, negative = inhibition” value was 3.1% (inactive) and the cell number change is 5.37%.

As for `O=c1[nH]c(/C=C/c2cccc3ccccc23)nc2ccccc12`, the “lipid storage change, negative = inhibition” value is -10.1% (inactive) and the cell number change stood at 1.01%.

As for `CCOc1ccc(CCNC(=O)c2ccccc2OCc2c(C)noc2C)cc1OCC`, the “lipid storage change, negative = inhibition” value is 5.43% (inactive) and the cell number change was determined as 4.08%.

For the molecule `Cc1cc(C)c2[nH]c3nc(SCC(=O)O)nnc3c2c1`, the result was inactive and the cell number change was 15.4%.

On to `C=C1CCC[C@]2(C)C[C@H]3OC(=O)C(CN4CC(C)OC(C)C4)[C@H]3C[C@@H]12` (some centres not stated), for which the “lipid storage change, negative = inhibition” value is 1.66% (inactive) and the cell number change worked out at 8.39%.

Turning to `Cc1ccc(S(=O)(=O)N(C)c2ccc(C(=O)N3CCC(C(N)=O)CC3)cc2)cc1`, the Potency was 23.1 µM (active) and the cell number change was -5.24%.

As to `Cc1ccc(S(=O)(=O)N(C)c2nc3ccccc3[nH]c2=S)cc1`, the “lipid storage change, negative = inhibition” value was -4.12% (inactive) and the cell number change was 4.96%.

Source of the values: PubChem BioAssay AID2685 (National Center for Advancing Translational Sciences (NCATS), 2010).
